High-throughput results deposited in PubChem BioAssay by National Center for Advancing Translational Sciences (NCATS).
IL-2 act: qHTS of IL-2 Activators; IL-2 activation reporter assay, cell-based qHTS; stimulated with anti-CD3/CD4/CD28 beads; in transgenic mouse T cells; activation, % (series mostly up to about 46 µM); 360,000 tested, 0.065% active; AID 652025, 2013; in the data active means activation above about 50%; inconclusive means mostly about 30% to 49%; further: 0% is about no effect
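Readout is EGFP and DsRed signal by fluorescent plate cytometry after 18 h at 37 degrees C. Transgenic mouse T cells (750/well) received compound for 60 min before bead stimulation (anti-CD3, anti-CD4, anti-CD28); memory T cells served as non-tolerant control.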
12-LOX inh: Primary qHTS assay for inhibitors of human arachidonate 12S-lipoxygenase (ALOX12): Round 2; Potency, µM (top dose mostly 108 µM), inactives show at the top dose activity change, negative = inhibition, most hits filed as inhibitors; 580,000 tested, 1.1% active; AID 1671190, 2021; Polyunsaturated fatty acid lipoxygenase ALOX12 (Homo sapiens), P18054; purified 12hLO, xylenol orange hydroperoxide absorbance; further: potency means the concentration at half of the fitted maximal effect; on the % scale 0 is the no-effect control and ±100 the full control effect
Target sequence (P18054 whole entry, looked up): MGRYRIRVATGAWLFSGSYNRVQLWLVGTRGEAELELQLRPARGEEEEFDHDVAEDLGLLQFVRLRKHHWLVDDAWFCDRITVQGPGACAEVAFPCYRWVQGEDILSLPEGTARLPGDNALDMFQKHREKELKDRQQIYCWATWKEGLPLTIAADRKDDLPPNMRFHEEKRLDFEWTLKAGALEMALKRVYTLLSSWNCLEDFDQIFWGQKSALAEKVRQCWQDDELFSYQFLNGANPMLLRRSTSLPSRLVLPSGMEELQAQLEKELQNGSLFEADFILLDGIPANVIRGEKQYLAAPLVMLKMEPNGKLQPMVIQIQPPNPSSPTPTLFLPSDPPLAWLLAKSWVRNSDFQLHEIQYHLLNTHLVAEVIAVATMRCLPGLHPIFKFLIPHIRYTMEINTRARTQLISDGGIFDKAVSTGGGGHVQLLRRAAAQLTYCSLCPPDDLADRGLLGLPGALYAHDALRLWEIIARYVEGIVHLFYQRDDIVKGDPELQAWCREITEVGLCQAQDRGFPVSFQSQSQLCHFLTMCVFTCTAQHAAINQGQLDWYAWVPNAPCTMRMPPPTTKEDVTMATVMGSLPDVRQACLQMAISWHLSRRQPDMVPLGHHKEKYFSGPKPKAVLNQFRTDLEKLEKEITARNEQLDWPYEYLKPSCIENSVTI
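Purified human 12hLO at 150 nM in 25 mM Hepes, 0.01% Triton X-100, pH 7.0, preincubated 15 min at room temperature with compound. Reaction started with 40 uM arachidonic acid, 30 min at room temperature. Hydroperoxide measured by Fe-xylenol orange, 573/405 nm absorbance ratio.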
uPA generation: qHTS for Inhibitors of Cell Surface uPA Generation | cell surface uPA generation assay, qHTS | Potency, µM (doses to about 38.3 µM), for inactives: at the top dose activity change, negative = inhibition, most hits filed as inhibitors | 330,000 tested, 0.31% active; active means well fitted inhibition curve with a large enough effect; inconclusive means small, poorly fitted or top-dose-only effect; inactive means no such curve, though single readings can be large or run the other way; tested in mouse RAW 264.7 cells; further: potency means the concentration at half of the fitted maximal effect; on the % scale 0 is the no-effect control and ±100 the full control effect; nearly all actives have a fitted effect of over 55% in size
Nrf2 ARE act: qHTS of Nrf2 Activators; AREc32 ARE-luciferase reporter (MCF7-derived line), luminescence, 24 h; Potency, µM (doses to about 46.1 µM), without a hit: top-dose activation, most hits filed as activators; 410,000 tested, 0.31% active; further: potency means the concentration at half of the fitted maximal effect; % of control where 0% means no effect; nearly all actives have a fitted effect of over 65% in size
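AREc32 cells carrying an ARE-driven firefly luciferase, 1000 cells/well in OPTI-MEM with 5% FBS, dosed after overnight attachment and incubated 24 hr at 37 deg C. Steady-Glo luminescence read after 30 min at RT.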
a7 integrin act: qHTS for Activators of Integrin-Mediated Alleviation for Muscular Dystrophy; alpha7betagal myoblasts, beta-gal FDG fluorescence, 48 h; Potency, µM (doses to about 38.3 µM), for the others: at the top dose activation, hits mostly activators; 350,000 tested, 0.064% active; AID 624291, 2012;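 further: potency means the concentration at half of the fitted maximal effect; 100% = response of the positive control SU9516; nearly all actives have a fitted effect of over 60% in size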
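Alpha7betagal+/- myoblasts (passage 13) were plated 16-24 hr, then exposed to compounds (1:260 dilution of DMSO stock) for 48 hours at 37C. After MPER lysis, β-galactosidase reporter activity was read as FDG fluorescence (ex 480/em 540) after 30 minutes.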
Numbers without * were called inactive; u = inconclusive; x = no result shown; ! = a repeat was not active; [ ] = dose if it differs, or a comment. Only some compounds are listed: those with a hit (about 1.5% of all), similar ones and a draw of the others. Unless noted, the call rests on the fitted dose curve; in most records, active means well fitted curve in the direction sought with a large enough effect; inconclusive means small, poorly fitted or top-dose-only effect, or another doubt; inactive means no such curve, though single readings can be large; an effect the other way counts as inactive or inconclusive.

SMILES | IL-2 act | 12-LOX inh | uPA generation | Nrf2 ARE act | a7 integrin act
CCOC(=O)c1oc2ccccc2c1CN1CCN(C)CC1 | 0 | 35µM* | 2% | 3% | 15%
Nc1nc(N)c2c(ccc3c2ccn3Cc2cccc([N+](=O)[O-])c2)n1 | -1 | u | x | -5% | x
C=CCc1c(C)nc(-c2ccccc2)nc1N/N=C/c1ccccc1 | 0 | -1% | -8% | 1% | 11µM*
CC(=Nc1ccc(Cl)cc1N)c1c(O)cc(C)oc1=O | x | 35µM* | x | x | x
CCCCn1c(-c2csc(CC)c2)n[nH]c1=S | 0 | 50µM* | 8% | 1% | -7%
CC1=C(O)C(=O)C(C2=C(O)C(=O)C(C)=C(O)C2=O)=C(O)C1=O | 2 | u | -7% | -1% | -42%
CC1Sc2ccc(S(=O)(=O)NC3CCN(Cc4ccccc4)CC3)cc2NC1=O (configuration not stated) | x | 5% | x | x | x
Cc1nc(SCc2ccccc2)[nH]c(=O)c1CCC(=O)N1CCCCC1 | x | 2% | x | x | x
CCOc1ccc(/C=C/C(=O)c2ccccc2)cc1OC | -1 | -6% | -7% | u | -36%
O=S(=O)(Nc1ccc(C(O)(C(F)(F)F)C(F)(F)F)cc1)c1cccc2ccccc12 | -1 | 45µM* | x | -1% | x
CN1C(=O)Cc2cc(-c3csc(NC(C)(C)C)n3)ccc21 | x | 11µM* | x | x | x
O=c1[nH]c(CN2CCN(c3ccc(O)cc3)CC2)nc2scc(-c3ccc(Cl)cc3)c12 | 0 | u | 5µM* | 6% | 0%
COc1ccc(C=NNC(=S)NC23CC4CC(CC(C4)C2)C3)cc1OC | -6 | 45µM* | -11% | 6% | -22%
Cc1ccc(-c2csc(NC(=O)c3cccc(N4C(=O)CCC4=O)c3)n2)o1 | 0 | x | 3.5µM* | 4% | 7%
CCC(CC)NC(=O)C1CCc2nc(N3CCN(C(=O)C(C)C)CC3)sc2C1 (configuration not stated) | x | 35µM* | x | x | x
Cc1ccccc1CN1Cc2nc(Nc3ccccc3)ccc2OCC1=O | x | -7%[176 µM] | x | x | x
O=C(CNc1cccc(S(=O)(=O)N2CCCC2)c1)N1CCN(C(=O)c2cccs2)CC1 | x | -6% | x | x | x
Cc1ccc(C2=C(CC(=O)O)C(=O)CC2)cc1 | 1 | -2% | -3% | -1% | 4.5µM*
Cc1cc(S(=O)(=O)N2CCCC(CCC(=O)N3CCOCC3)C2)n(C)n1 (configuration not stated) | x | 23% | x | x | x
Cc1cc(C(=O)N2CC(F)(F)C[C@H]2c2nc(C)no2)on1 | x | 29% | x | x | x
CCCCn1c(=O)c(CCc2ccccc2)nc2c1c(=O)[nH]c(=O)n2Cc1ccccc1 | x | 35µM* | x | x | x
COc1ccc(OC)c(C(=O)CC2OC(=O)c3ccccc32)c1 (configuration not stated) | -4 | -34% | -7% | 13µM* | -33%
Cc1noc([C@@H](C)NC(=O)Cc2ccccc2)c1C(=O)O | x | 18%[176 µM] | x | x | x
CCC(=O)N1CCC(Oc2ccc(C(=O)N3CCOCC3)cn2)C1 (configuration not stated) | x | 31% | x | x | x
Cc1ccc(C2NC(=O)N(CC(=O)Nc3ccc4c(c3)OCCO4)C3=C2C(=O)OC3)cc1 (configuration not stated) | x | 20% | x | x | x
SMILES | IL-2 act | 12-LOX inh | uPA generation | Nrf2 ARE act | a7 integrin act
CC(N)c1cccs1 (configuration not stated) | x | -25% | x | x | x
N#Cc1ccc(COc2ccc(Cl)cc2Br)cc1 | x | 0% | x | x | x
O=C1N=C(N2CCN(c3ccccc3)CC2)S/C1=C/c1cccs1 | -4 | -9% | 3% | 4% | 7%
Clc1ccccc1-c1ncc2ccccn12 | 0 | 22µM* | -17% | 2% | -14%
Cc1ccc(C(=O)c2c3ccc([N+](=O)[O-])cc3[n+]([O-])n2CCCN)cc1 | -3 | u | 0.63µM* | u | -17%
COc1ccc(C(=O)N2CCCN(C)c3ccccc32)c(C)c1 | x | -16% | x | x | x
CN1CCCC1CNC(=O)c1cc2ccccc2s1 (configuration not stated) | x | 21% | x | x | x
O=C(O)C(c1c[nH]c2cc(F)ccc12)N1CCN(Cc2ccccc2)CC1 (configuration not stated) | x | -37% | x | x | x
Cc1nn(C)c(C)c1C(C)C(=O)Nc1cc(F)c(N(C)C)c(F)c1 (configuration not stated) | x | 6% | x | x | x
CC(O)CNc1nc(C(C)C)c2c(c1C#N)CCCC2 (configuration not stated) | x | 110% | x | x | x
CCOC(=O)c1nc2sc3c(c2c(=O)[nH]1)CCCC3 | -3 | 0% | 3% | 0% | 16%
COc1ccccc1/C=C/CN1CCCC(CO)(Cc2cccc(Cl)c2)C1 (configuration not stated) | -4 | 40µM* | 6% | 3% | -56%
Clc1cccc(N/N=C/C(Br)=C/c2ccccc2)c1 | x | 11µM* | x | x | x
Cc1ccc(NCc2nnc(SCC(=O)Nc3nnc(C)s3)n2C)cc1 | -1 | -5% | 11% | 0% | 10µM*
Cc1ccc(Cc2c(-c3ccc(Cl)cc3)nc3c(Cl)cc(C(F)(F)F)cn23)cc1 | 2 | 35µM* | x | 4% | x
CC(C)C[C@H]1CCC[C@H](CC(C)C)[N+]1(C)C | x | 14µM* | x | x | x
COc1ccc2oc(=O)c(/C(C)=N/Nc3ccccc3)cc2c1 | 0 | 32µM* | 8% | 4% | -17%
C/C(=N/NC(=O)CNC(=O)CCc1ccccc1)c1ccc(Cl)cc1 | 0 | 196% | 0% | 5% | 5%
COC(=O)c1oc(-c2ccccc2)nc1C | 0 | -14% | -6% | 13µM* | -3%
S=c1nc[nH]c2c1sc1nc(-c3ccccc3)c3c(c12)CCCC3 | -1 | 45µM* | -11% | 0% | 0%
Cc1ccn2c(NC3CCCC3)c(-c3cccs3)nc2c1 | -3 | 32µM* | 1% | 3% | 8%
Cc1ccc(S(=O)(=O)NC(=O)NN2CCCCCC2)cc1 | 0 | u | 1% | 0% | x
NC(N)=NCc1ccc(CN2CCCC2)cc1 | x | 45µM* | x | x | x
CCn1cc(C=C2C(=O)c3ccccc3C2=O)c2ccccc21 | 108* | -6% | 6% | u | -14%
Oc1c(Cl)cccc1C=Nc1cc(C(F)(F)F)ccc1Oc1ccccc1Cc1ccccc1 | x | -24% | x | x | x
CC(C)C(OC(=O)/C=C/c1ccc(C(F)(F)F)cc1)C(=O)NC(N)=O (configuration not stated) | x | -4% | x | x | x
Cc1ccc(SCCN2CCN(C)CC2)cc1 | -3 | 40µM* | 4% | -1% | u
CN1C(=O)C(n2ccc3ccccc32)c2cc(Cl)ccc21 (configuration not stated) | x | -14% | x | x | x
COc1ccccc1CNc1ccnc(-c2ccc(N(C)C)cc2)n1 | x | 25µM* | x | x | x
